The values below come from PubChem BioAssay (NCATS).

Inconclusive results are not listed. Active and inactive are the calls of the source. The call rests on the fitted dose curve; in most records, active means well fitted curve in the direction sought with a large enough effect; inconclusive means small, poorly fitted or top-dose-only effect, or another doubt; inactive means no such curve, though single readings can be large; an effect the other way counts as inactive or inconclusive.
Further: nearly all actives have a fitted effect of over 35% in size.
Potency means the concentration at half of the fitted maximal effect.

One assay is described as follows: Quantitative highthroughput screen to assess conditional lethalithy of P12 Ichikawa cells grown in RPMI1640 with dialyzed fetal bovine serum (RPMI+ds) (AID 1963880). Particulars: ATP luminescence, 48 h; Potency: P12-Ichikawa viability; series mostly up to 45.8 µM. The method in brief:
(§1)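 Each medium arm—HPLM with 10% dialyzed FBS, or RPMI1640 with 5 mM glucose and 10% untreated or dialyzed FBS—was screened against an 11-point, 3-fold compound titration for 48 h at 37 °C, with CellTiter-Glo luminescence as endpoint.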
As to `Nc1nc(=S)c2[nH]cnc2[nH]1`, the Potency is 14.8 µM (active).

On to `CN(C)c1ccc(-c2nc3ncc(Cl)c(N4CCN(CC(=O)Nc5nccs5)CC4)c3[nH]2)cc1`, for which the Potency entry is “inactive”.

In the case of `CNC(=O)c1c(-c2ccc(F)cc2)oc2cc(N(CCO)S(C)(=O)=O)c(C3CC3)cc12`, the Potency was 5.9 µM (active).

On to `CNC(=O)c1cc(Oc2ccc(NC(=O)Nc3ccc(Cl)c(C(F)(F)F)c3)c(F)c2)ccn1`, for which the Potency entry is “inactive”.

In the case of `Cc1cccc(Nc2nc(N[C@@H]3CCCC[C@H]3N)ncc2C(N)=O)c1`, the Potency is 1.87 µM (active).

Regarding `O=C(CN1C(=O)C2(CCCC2)NC[C@H]1c1cc(F)cc(F)c1)Nc1ccc2c(c1)C[C@@]1(C2)C(=O)Nc2ncccc21`, the Potency result was “inactive”.

With `Cn1c(Nc2ccc(C(F)(F)F)cc2)nc2cc(Oc3ccnc(-c4ncc(C(F)(F)F)[nH]4)c3)ccc21`, the Potency was 18.7 µM (active).

With `COc1cc(OC2CCN(C)CC2)ccc1Nc1ncc2c(n1)n(C1CCCC1)c(=O)n2C`, the Potency was 20.9 µM (active).

Turning to `COc1cc2c(N3CCN(C(=O)Nc4ccc(OC(C)C)cc4)CC3)ncnc2cc1OCCCN1CCCCC1`, the Potency was 8.33 µM (active).

For `C[C@@H](N)c1ccc(C(=O)Nc2ccnc3[nH]ccc23)cc1`, the Potency result is “inactive”.

As for `CC[C@@]1(O)C[C@H](O[C@H]2C[C@H](N(C)C)[C@H](O[C@H]3C[C@H](O)[C@H](O[C@H]4CCC(=O)[C@H](C)O4)[C@H](C)O3)[C@H](C)O2)c2c(cc3c(c2O)C(=O)c2c(O)cccc2C3=O)[C@@H]1C(=O)OC`, the Potency is 16.6 µM (active).

Turning to `O=C(Nc1cccnc1)N1CCC(Cc2cccc(Oc3ccc(C(F)(F)F)cn3)c2)CC1`, the Potency is 4.18 µM (active).

In the case of `CNCCCC12CCC(c3ccccc31)c1ccccc12`, the Potency is 18.7 µM (active).

A further assay can be described thus: Quantitative highthroughput screen to assess conditional lethalithy of P12 Ichikawa cells grown in RPMI1640 with untreated serum (RPMI+s) (AID 1963881). The note with it: ATP luminescence, 48 h; Potency: viability; series mostly up to 45.8 µM. The method, boiled down:
as §1
Take `Nc1nc(=S)c2[nH]cnc2[nH]1`: the Potency was 20.9 µM (active).

Take `CN(C)c1ccc(-c2nc3ncc(Cl)c(N4CCN(CC(=O)Nc5nccs5)CC4)c3[nH]2)cc1`: the Potency entry was “inactive”.

Consider `CNC(=O)c1c(-c2ccc(F)cc2)oc2cc(N(CCO)S(C)(=O)=O)c(C3CC3)cc12`, for which the Potency is 6.62 µM (active).

On to `Cc1cccc(Nc2nc(N[C@@H]3CCCC[C@H]3N)ncc2C(N)=O)c1`, for which the Potency is 3.32 µM (active).

With `O=C(CN1C(=O)C2(CCCC2)NC[C@H]1c1cc(F)cc(F)c1)Nc1ccc2c(c1)C[C@@]1(C2)C(=O)Nc2ncccc21`, the Potency entry is “inactive”.

Take `Cn1c(Nc2ccc(C(F)(F)F)cc2)nc2cc(Oc3ccnc(-c4ncc(C(F)(F)F)[nH]4)c3)ccc21`: the Potency is 14.8 µM (active).

On to `c1nc2nc(Nc3ccc(N4CCOCC4)cc3)nc(NC3CCCCC3)c2[nH]1`, for which the Potency is 2.64 µM (active).

As to `O=C(Nc1nnc(-c2ccco2)o1)c1cc(-c2ccccc2)nc2ccccc12`, the Potency is 26.4 µM (active).

Turning to `O=C(Nc1cccnc1)N1CCC(Cc2cccc(Oc3ccc(C(F)(F)F)cn3)c2)CC1`, the Potency is 3.72 µM (active).

Regarding `CNCCCC12CCC(c3ccccc31)c1ccccc12`, the Potency was 18.7 µM (active).

Another assay can be described thus: Quantitative highthroughput screen to assess conditional lethalithy of SEM cells grown in Human Plasma-Like Medium with dialyzed fetal bovine serum (HPLM+ds) (AID 1963882). Particulars: SEM B-ALL cells in HPLM+ds, CellTiter-Glo viability, 48 h; series mostly up to 45.8 µM. The method in brief:
as §1
Background: In ATP-based viability assays light output follows the ATP content of the culture.
Regarding `NCCCC(O)(P(=O)(O)O)P(=O)(O)O`, the Potency is 16.6 µM (active).

On to `COc1cc2nc(N3CCN(C(=O)c4ccco4)CC3)nc(N)c2cc1OC`, for which the Potency was 9.35 µM (active).

Turning to `Cn1cc(C2=C(c3c4n(c5ccccc35)CCC(CN)C4)C(=O)NC2=O)c2ccccc21` (stereo unspecified), the Potency is 10.5 µM (active).

For `CNC(=O)c1c(-c2ccc(F)cc2)oc2cc(N(CCO)S(C)(=O)=O)c(C3CC3)cc12`, the Potency was 1.32 µM (active).

For `CC1(C)CCC(CN2CCN(c3ccc(C(=O)NS(=O)(=O)c4ccc(NCC5CCOCC5)c([N+](=O)[O-])c4)c(Oc4cnc5[nH]ccc5c4)c3)CC2)=C(c2ccc(Cl)cc2)C1`, the Potency is 0.0332 µM (active).

`NC1(c2ccc(-c3nc4ccn5c(=O)[nH]nc5c4cc3-c3ccccc3)cc2)CCC1`: the Potency was 1.66 µM (active).

As for `N#CCNC(=O)c1ccc(-c2ccnc(Nc3ccc(N4CCOCC4)cc3)n2)cc1`, the Potency was 11.8 µM (active).

With `CN1CCN(c2cc(C(=O)Nc3ccc4c(c3)-c3c(c(C(N)=O)nn3-c3ccc(F)cc3)CC4)c(Cl)cn2)CC1`, the Potency is 23.5 µM (active).

For the molecule `O=C(CN1C(=O)C2(CCCC2)NC[C@H]1c1cc(F)cc(F)c1)Nc1ccc2c(c1)C[C@@]1(C2)C(=O)Nc2ncccc21`, the Potency entry was “inactive”.

`Cc1ccc2nc(NCCN)c3ncc(C)n3c2c1`: the Potency is 11.8 µM (active).

With `O=C(O)C1=CC(O)C(O)[C@H](O)C1` (stereo partly specified), the Potency result is “inactive”.

With `Cn1c(Nc2ccc(C(F)(F)F)cc2)nc2cc(Oc3ccnc(-c4ncc(C(F)(F)F)[nH]4)c3)ccc21`, the Potency is 9.35 µM (active).

Turning to `COc1cc(OC2CCN(C)CC2)ccc1Nc1ncc2c(n1)n(C1CCCC1)c(=O)n2C`, the Potency is 10.5 µM (active).

On to `CS(=O)(=O)c1cccc(CNc2nc(Nc3ccc4c(c3)CCC(=O)N4)ncc2C(F)(F)F)c1`, for which the Potency was 8.33 µM (active).

As for `C1CCC(C(CC2CCCCN2)C2CCCCC2)CC1` (stereo unspecified), the Potency is 14.8 µM (active).

Take `Nc1nc(Nc2ccc(S(N)(=O)=O)cc2)nn1C(=O)c1c(F)cccc1F`: the Potency was 8.33 µM (active).

On to `CNC(=O)c1c(F)cccc1Nc1nc(Nc2cc3c(cc2OC)CCN3C(=O)CN(C)C)nc2[nH]ccc12`, for which the Potency is 0.59 µM (active).

`COc1cc2ncnc(Nc3cccc(Cl)c3)c2cc1OC`: the Potency is 0.332 µM (active).
